Inconclusive results are not listed. Calls of active or inactive are those of the source. Unless noted, calls follow the shape of the dose curve; as a rule, active = well fitted curve in the direction sought with a large enough effect; inconclusive = small, poorly fitted or top-dose-only effect, or another doubt; inactive = no such curve, though single readings can be large; an effect the other way counts as inactive or inconclusive.
Tests used:
[1] = Cell Viability - BJ (AID 421; calls by dose curve;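 also: potency is read from the fitted curve at half-maximal effect; cells exposed to compound for 40 hours at 37 °C before readout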); settings: BJ fibroblast viability, qHTS
In short: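 Normal human BJ foreskin fibroblasts, 1500/well in complete medium, treated 40 hr at 37 °C. Cellular ATP by CellTiter-Glo luminescence; normalized to DMSO and 100 uM tamoxifen, AC50 from Hill fit.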

[2] = Cell Viability - Jurkat (AID 426;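 active = dose-dependent loss of cell ATP signal giving a full or clear fitted curve, ranked by lower potency value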; also: potency is read from the fitted curve at half-maximal effect); settings: qHTS
In short: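 Jurkat (Clone E6-1) cells, 5000/well in complete medium, exposed to compounds for 40 hr at 37C; intracellular ATP measured by CellTiter-Glo luminescence after 20 min at room temperature. AC50 from Hill fits.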

[3] = Cell Viability - Hek293 (AID 427;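 active = compounds whose dose-response curve shows a full or clear partial loss of cell viability, called from curve shape rather than a numeric limit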;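 also: potency is read from the fitted curve at half-maximal effect; cells exposed to compound for 40 hours at 37 °C before reading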); settings: qHTS
In short: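 HEK293 cells in complete medium were exposed to compound for 40 hr at 37 °C, then cellular ATP was read by CellTiter-Glo luminescence. Data were normalized to DMSO (basal) and 100 uM tamoxifen (100% inhibition), and AC50 came from Hill fits.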

[4] = Cell Viability - HepG2 (AID 433; calls by dose curve;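 also: potency is read from the fitted curve at half-maximal effect; potency for ATP loss meaning cytotoxicity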); settings: qHTS
In short: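 ATP luminescence (CellTiter-Glo) after 40 h compound exposure, 37 °C, HepG2, 1500 cells/well, complete medium. Normalized: DMSO = basal, 100 uM tamoxifen = 100% inhibition. AC50 via standard Hill equation.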

[5] = Cell Viability - MRC5 (AID 434; calls by dose curve;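 also: potency is read from the fitted curve at half-maximal effect; potency reflects cytotoxicity seen as loss of intracellular ATP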); settings: MRC5 lung fibroblast viability, qHTS
In short: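 qHTS cytotoxicity in human lung fibroblast MRC5 cells; 40 hr treatment, 37 °C; cellular ATP by luciferase luminescence; DMSO = 0%, 100 uM tamoxifen = 100% inhibition; Hill-fit AC50.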

[6] = Cell Viability - SK-N-SH (AID 435; calls by dose curve; also: potency is read from the fitted curve at half-maximal effect); settings: SK-N-SH neuroblastoma cell viability qHTS
In short: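 CellTiter-Glo ATP luminescence, 20 min RT read; cells pre-plated 5 hr, compound 40 hr at 37 °C, 1500 cells/well, complete medium. Normalized DMSO = 0, 100 uM tamoxifen = 100% inhibition; Hill-fit AC50.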

[7] = biological target: Mitogen-activated protein kinase 10 (Mus musculus) (UniProt Q61831); assay: JNK3 AlphaScreen Assay (AID 530; active = well fitted curve in either direction with a large enough effect, not every such curve was filed as active;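 also: kinase came from lysate of stimulated human HepG2 cells; signal reports phosphorylation of biotinylated GST-cJun 1-79 at Ser73 with 10 µM ATP; % is scaled to controls: 0 for no effect and ±100 for the full control effect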); settings: JNK3 lysate, c-Jun phosphorylation; series mostly up to 57.1 µM
In short: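 Compound titrations were preincubated 15 minutes at room temperature with substrate, antibody and pre-activated JNK3-containing HepG2 lysate. Reactions were started with 10 uM ATP and stopped with EDTA-containing bead buffer for AlphaScreen detection.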

[8] = Cell Viability - N2a (AID 540); settings: N2a mouse neuroblastoma cell viability; activity change, negative = cytotoxicity: at 92.2 µM (top of the series);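 also: plate controls were DMSO alone for no effect and tamoxifen control for full effect; nearly all actives have a fitted effect of over 45% in size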
In short: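 Mouse neuroblastoma N2a cells, 1500/well, exposed to compounds 40 h at 37 °C in complete medium. Viability measured as cellular ATP by CellTiter-Glo luminescence; AC50 from Hill fits of concentration-response.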

[9] = Cell Viability - NIH 3T3 (AID 541); settings: NIH 3T3 cell viability, qHTS; activity change, negative = cytotoxicity: at 92.2 µM (top of the series);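 also: plate controls were DMSO alone for no effect and tamoxifen positive control for full effect; nearly all actives have a fitted effect of over 25% in size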
In short: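 Mouse NIH 3T3 fibroblasts, 1000 cells/well, rested 5 hr at 37 °C, then exposed to compound for 40 hr at 37 °C in complete medium. Viability read as intracellular ATP by CellTiter-Glo luminescence; AC50 from Hill-equation fits of concentration-response data.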

[10] = Cell Viability - HUV-EC-C (AID 542); settings: HUV-EC-C endothelial cell viability, qHTS; series mostly up to 92.2 µM; also: % is scaled to controls: 0 for no effect and ±100 for the full control effect; nearly all actives have a fitted effect of over 35% in size
In short: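 HUV-EC-C human vascular endothelial cells, 1000/well, exposed to compound for 40 hr at 37 °C in complete medium. Intracellular ATP was read by CellTiter-Glo luminescence. AC50 came from Hill-equation fits of concentration-response data.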

[11] = Cell Viability - H-4-II-E (AID 543); settings: H-4-II-E rat hepatoma viability; series mostly up to 92.2 µM; also: % is scaled to controls: 0 for no effect and ±100 for the full control effect; nearly all actives have a fitted effect of over 35% in size
In short: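 Rat hepatoma H-4-II-E cells, 1500 per well, treated 40 h at 37 °C in complete medium. Cellular ATP read by CellTiter-Glo luminescence; AC50 from Hill fits of concentration-response.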

[12] = Cell Viability - SH-SY5Y (AID 544); settings: SH-SY5Y neuroblastoma cell viability; viability change, negative = cytotoxic: at 92.2 µM (top of the series); also: nearly all actives have a fitted effect of over 55% in size
In short: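 SH-SY5Y human neuroblastoma cells (1500/well) incubated 5 h, then compound-treated 40 h at 37 °C in complete medium. Viability read as intracellular ATP by CellTiter-Glo luminescence after 20 min; AC50 from Hill-equation fits of qHTS concentration-response.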

[13] = Cell Viability - Renal Proximal Tubule (AID 545); settings: renal proximal tubule cells viability, primary cells of rat origin; series mostly up to 91.7 µM; also: nearly all actives have a fitted effect of over 40% in size
In short: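 Rat kidney proximal tubule cells, freshly isolated; 1000 cells/well, 5 hr settle, compound 40 hr 37 °C. CellTiter-Glo 20 min RT, luminescence read. AC50 by standard Hill fit.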

[14] = Cell Viability - Mesenchymal (AID 546); settings: mesenchymal cells viability, qHTS; series mostly up to 91.7 µM;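 also: cells exposed to compound for 40 hours before reading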
In short: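 AC50 values reflect the drop in intracellular ATP in a human kidney mesenchymal line derived from normal glomeruli. Treatment lasts 40 hr at 37 °C in complete medium, and the signal comes from CellTiter-Glo luminescence.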

[15] = Cellular Toxicity (caspase-3) HepG2 (AID 654); settings: HepG2 caspase-3 activation, luminescence; series mostly up to 92.2 µM;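 also: cells exposed to compound for 16 hours before reading; 0% = DMSO alone and 100% = caspase signal from 100 µM tamoxifen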
In short: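 HepG2 cells (1500/well) were treated 16 h at 37 °C in complete medium, then caspase 3/7 activity was read by Caspase-Glo luminescence. Data were normalized to DMSO and 100 uM tamoxifen; AC50 came from Hill-equation fits of qHTS concentration-response.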

[16] = Cellular Toxicity (caspase-3) Jurkat (AID 655); settings: Jurkat caspase-3 activation, luminescence; caspase-3 activation: at 92.2 µM (top of the series), DMSO = 0%, tamoxifen = 100%;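 also: cells exposed to compound for 16 h at 37 °C before reading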
In short: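 Luminescent caspase-3/7 readout (aminoluciferin substrate cleavage) in human T-cell leukemia Jurkat cells after 16 hr compound exposure. Concentration-response normalized to DMSO and 100 uM tamoxifen; AC50 by standard Hill equation.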

[17] = Cellular Toxicity (caspase-3) HUV-EC-C (AID 656); settings: HUV-EC-C cells, caspase-3 activation (apoptosis), vehicle = 0, 100 µM tamoxifen = 100%; series mostly up to 92.2 µM
In short: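 Luminescent caspase-3/7 activation (aminoluciferin substrate cleavage) in HUV-EC-C cells after 16 hr compound exposure, 37°C. Signal normalized to DMSO basal and 100 uM tamoxifen as 100%; AC50 from concentration-response fitted with the Hill equation.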

[18] = Cellular Toxicity (caspase-3) SHSY5Y (AID 657); settings: SH-SY5Y caspase-3 activation, DMSO zero, 10 µM staurosporine = 100%; series mostly up to 91.7 µM;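 also: cells exposed to compound for 16 hours at 37 °C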
In short: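 Luminescent caspase-3/7 readout (aminoluciferin release) in SH-SY5Y cells after 16 h compound exposure in complete medium. Activity scaled between DMSO basal and 10 uM staurosporine as 100%; concentration-response fitted to Hill equation for AC50.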

[19] = Cellular Toxicity (caspase-3) BJ (AID 658); settings: BJ fibroblasts, luminescence, normalized: DMSO 0%, staurosporine 100%; series mostly up to 91.7 µM;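 also: cells exposed to compound for 16 hours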
In short: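 Readout: Caspase-Glo 3/7 luminescence increase in BJ cells after 16 hr treatment at 37 °C. Staurosporine and tamoxifen served as positive controls; AC50 values came from Hill modelling of data normalized to DMSO and 10 uM staurosporine.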

[20] = Cellular Toxicity (caspase-3) MRC-5 (AID 659); settings: MRC-5 cells, luminescence, normalized: DMSO 0%, 10 µM staurosporine 100%; series mostly up to 91.7 µM;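 also: cells exposed to compound for 16 h at 37 °C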
In short: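 Concentration-dependent caspase 3/7 activation is measured in human normal lung fibroblasts (MRC-5) following 16-hour treatment. AC50 values come from standard Hill-equation modeling of luminescence normalized to DMSO and 10 uM staurosporine.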

CCC(C)O (centres undefined)
inactive: Potency [1] > 92 µM | Potency [2] > 92 µM | Potency [3] > 92 µM | Potency [4] > 92 µM | Potency [5] > 92 µM | Potency [6] > 92 µM | outcome [7] | activity change, negative = cytotoxicity [8] -8.95% | Potency [9] | Potency [10] | Potency [11] | Potency [12] | Potency [13] | Potency [14] | Potency [15] | caspase-3 activation [16] 0.184% | outcome [17] | outcome [18] | outcome [19] | outcome [20]

CC(=O)c1ccccc1[N+](=O)[O-]
inactive: Potency [1] > 92 µM | Potency [2] > 92 µM | Potency [3] > 92 µM | Potency [4] > 92 µM | Potency [5] > 92 µM | Potency [6] > 92 µM | outcome [7] | activity change, negative = cytotoxicity [8] -16.5% | Potency [9] | Potency [10] | Potency [11] | Potency [12] | Potency [14] | Potency [15] | caspase-3 activation [16] 0.506% | outcome [17] | outcome [18] | outcome [19] | outcome [20]

Cc1cccc2cccnc12
inactive: Potency [1] > 92 µM | Potency [2] > 92 µM | Potency [3] > 92 µM | Potency [4] > 92 µM | Potency [5] > 92 µM | Potency [6] > 92 µM | outcome [7] | activity change, negative = cytotoxicity [8] -0.348% | Potency [9] | Potency [10] | Potency [11] | Potency [12] | Potency [14] | Potency [15] | outcome [17] | outcome [18] | outcome [19] | outcome [20]

CCCCCCCCC/C=C/CC1CC(=O)OC1=O (centres undefined)
inactive: Potency [1] > 92 µM | Potency [2] > 92 µM | Potency [3] > 92 µM | Potency [4] > 92 µM | Potency [5] > 92 µM | Potency [6] > 92 µM | outcome [7] | activity change, negative = cytotoxicity [8] 11.9% | Potency [9] | Potency [10] | Potency [11] | Potency [12] | Potency [14] | Potency [15] | caspase-3 activation [16] 1.29% | outcome [17] | outcome [18] | outcome [19] | outcome [20]

Nc1ccccc1[N+](=O)[O-]
inactive: Potency [1] > 92 µM | Potency [2] > 92 µM | Potency [3] > 92 µM | Potency [4] > 92 µM | Potency [5] > 92 µM | Potency [6] > 92 µM | outcome [7] | activity change, negative = cytotoxicity [8] -9.35% | Potency [9] | Potency [10] | Potency [11] | Potency [13] | Potency [14] | Potency [15] | caspase-3 activation [16] -0.598% | outcome [17] | outcome [18] | outcome [19] | outcome [20]

COc1ccc(N=[N+]([O-])c2ccc(OC)cc2)cc1
inactive: Potency [1] > 92 µM | Potency [2] > 92 µM | Potency [3] > 92 µM | Potency [4] > 92 µM | Potency [5] > 92 µM | Potency [6] > 92 µM | outcome [7] | activity change, negative = cytotoxicity [8] -19% | Potency [9] | Potency [10] | Potency [12] | Potency [13] | Potency [14] | Potency [15] | caspase-3 activation [16] -8.89% | outcome [17] | outcome [18] | outcome [19] | outcome [20]
